{
  "source": "PubChem BioAssay AID1159580",
  "about": "(chemical genetic matrix, 2015)",
  "test": "chemical genetic growth profiling, strain panel (AID 1159580);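 note: tested at 20 µM; growth read once vehicle control cultures reached saturation at 30 °C; 1 = growth at the plate median or of vehicle wells; lower values mean less growth of the strain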",
  "details": "S. cerevisiae deletion strains, growth OD",
  "key": {"[1]": {"details": "locus YDL101C, strain DUN1, stronger effect = lower value"}, "[2]": {"details": "locus YHR030C, strain SLT2, stronger effect = lower value"}},
  "note": "The campaign covered roughly 5,500 compounds. About 2,000 (36%) were called active. Not shown: some 18% with an inconclusive outcome. The list shows a part of the results. Values without a mark were called inactive. Cut-off read from the data, not from the text of the source: active = normalized growth mostly below about 0.91 (no sharp cut-off); inconclusive = no clear call, values can overlap the other calls; inactive = mostly above about 0.92.",
  "data": [
    {"smiles": "CCOC(=O)c1ccc(Oc2ccc(Cl)cc2Cl)c([N+](=O)[O-])c1", "values": [
      {"measurement": "normalized growth", "setting": "locus YAL013W, strain DEP1, stronger effect = lower value", "result": 1},
      {"measurement": "normalized growth", "setting": "locus YBR229C, strain ROT2, stronger effect = lower value", "result": 0.993},
      {"measurement": "normalized growth", "setting": "[1]", "result": 0.992},
      {"measurement": "normalized growth", "setting": "locus YDR150W, strain NUM1, stronger effect = lower value", "result": 1.01},
      {"measurement": "normalized growth", "setting": "locus YEL061C, strain CIN8, stronger effect = lower value", "result": 0.959},
      {"measurement": "normalized growth", "setting": "locus YGR078C, strain PAC10, stronger effect = lower value", "result": 1.01},
      {"measurement": "normalized growth", "setting": "[2]", "result": 0.883},
      {"measurement": "normalized growth", "setting": "locus YHR087W, strain rtc3, stronger effect = lower value", "result": 0.998},
      {"measurement": "normalized growth", "setting": "locus YJL187C, strain SWE1, stronger effect = lower value", "result": 0.99},
      {"measurement": "normalized growth", "setting": "locus YJR043C, strain POL32, stronger effect = lower value", "result": 0.996},
      {"measurement": "normalized growth", "setting": "locus YJR075W, strain HOC1, stronger effect = lower value", "result": 0.968},
      {"measurement": "normalized growth", "setting": "locus YLR039C, strain RIC1, stronger effect = lower value", "result": 1},
      {"measurement": "normalized growth", "setting": "locus YLR058C, strain SHM2 (second series), stronger effect = lower value", "result": 0.99},
      {"measurement": "normalized growth", "setting": "locus YLR085C, strain ARP6, stronger effect = lower value", "result": 0.92},
      {"measurement": "normalized growth", "setting": "locus YLR262C, strain YPT6, stronger effect = lower value", "result": 1.01},
      {"measurement": "normalized growth", "setting": "locus YML094W, strain GIM5, stronger effect = lower value", "result": 0.975},
      {"measurement": "normalized growth", "setting": "locus YMR219W, strain ESC1, stronger effect = lower value", "result": 0.997},
      {"measurement": "normalized growth", "setting": "locus YMR263W, strain SAP30, stronger effect = lower value", "result": 0.996},
      {"measurement": "normalized growth", "setting": "locus YNL128W, strain TEP1, stronger effect = lower value", "result": 0.987},
      {"measurement": "normalized growth", "setting": "locus YNL153C, strain GIM3, stronger effect = lower value", "result": 0.998},
      {"measurement": "normalized growth", "setting": "locus YNL298W, strain CLA4 (second series), stronger effect = lower value", "result": 0.961},
      {"measurement": "normalized growth", "setting": "locus YNL322C, strain KRE1, stronger effect = lower value", "result": 1},
      {"measurement": "normalized growth", "setting": "locus YNR030W, strain Alg12, stronger effect = lower value", "result": 0.959},
      {"measurement": "normalized growth", "setting": "locus YOL006C, strain TOP1, stronger effect = lower value", "result": 0.81},
      {"measurement": "normalized growth", "setting": "locus YPL055C, strain LGE1, stronger effect = lower value", "result": 0.961},
      {"measurement": "normalized growth", "setting": "locus YPL241C, strain CIN2, stronger effect = lower value", "result": 0.958},
      {"measurement": "normalized growth", "setting": "locus YPR135W, strain CTF4, stronger effect = lower value", "result": 0.918}
    ]},
    {"smiles": "O=[N+]([O-])c1ccsc1Oc1cccc(C(F)(F)F)c1", "values": [
      {"measurement": "normalized growth", "setting": "locus YAR019C, strain CDC15, stronger effect = lower value", "result": 0.945},
      {"measurement": "normalized growth", "setting": "locus YBL105C, strain PKC1, stronger effect = lower value", "result": 0.986},
      {"measurement": "normalized growth", "setting": "locus YBR135W, strain CKS1, stronger effect = lower value", "result": 0.95},
      {"measurement": "normalized growth", "setting": "locus YBR136W, strain MEC1, stronger effect = lower value", "result": 0.976},
      {"measurement": "normalized growth", "setting": "locus YBR160W, strain CDC28, stronger effect = lower value", "result": 1.01},
      {"measurement": "normalized growth", "setting": "locus YDL017W, strain CDC7, stronger effect = lower value", "result": 0.987},
      {"measurement": "normalized growth", "setting": "locus YDL028C, strain MPS1, stronger effect = lower value", "result": 0.989},
      {"measurement": "normalized growth", "setting": "[1]", "result": 0.958},
      {"measurement": "normalized growth", "setting": "locus YDL108W, strain KIN28, stronger effect = lower value", "result": 0.979},
      {"measurement": "normalized growth", "setting": "locus YDL132W, strain cdc53, stronger effect = lower value", "result": 0.946},
      {"measurement": "normalized growth", "setting": "locus YDL214C, strain PRR2, stronger effect = lower value", "result": 0.909},
      {"measurement": "normalized growth", "setting": "locus YDR052C, strain DBF4, stronger effect = lower value", "result": 0.989},
      {"measurement": "normalized growth", "setting": "locus YDR054C, strain cdc34, stronger effect = lower value", "result": 0.929},
      {"measurement": "normalized growth", "setting": "locus YDR226W, strain ADK1, stronger effect = lower value", "result": 0.973},
      {"measurement": "normalized growth", "setting": "locus YDR477W, strain SNF1, stronger effect = lower value", "result": 0.876},
      {"measurement": "normalized growth", "setting": "locus YER123W, strain YCK3, stronger effect = lower value", "result": 0.814},
      {"measurement": "normalized growth", "setting": "locus YER133W, strain GLC7, stronger effect = lower value", "result": 0.831},
      {"measurement": "normalized growth", "setting": "locus YFL009W, strain cdc4, stronger effect = lower value", "result": 0.925},
      {"measurement": "normalized growth", "setting": "locus YFL029C, strain CAK1, stronger effect = lower value", "result": 0.94},
      {"measurement": "normalized growth", "setting": "locus YFR003C, strain YPI1, stronger effect = lower value", "result": 0.984},
      {"measurement": "normalized growth", "setting": "locus YFR019W, strain FAB1, stronger effect = lower value", "result": 0.927},
      {"measurement": "normalized growth", "setting": "locus YFR028C, strain CDC14, stronger effect = lower value", "result": 0.955},
      {"measurement": "normalized growth", "setting": "locus YGR040W, strain KSS1, stronger effect = lower value", "result": 0.857},
      {"measurement": "normalized growth", "setting": "locus YGR052W, strain FMP48, stronger effect = lower value", "result": 0.88},
      {"measurement": "normalized growth", "setting": "locus YGR092W, strain DBF2, stronger effect = lower value", "result": 0.769},
      {"measurement": "normalized growth", "setting": "[2]", "result": "1.26 [resistant] (active)"},
      {"measurement": "normalized growth", "setting": "locus YHR079C, strain IRE1, stronger effect = lower value", "result": 0.962},
      {"measurement": "normalized growth", "setting": "locus YHR082C, strain KSP1, stronger effect = lower value", "result": 0.907},
      {"measurement": "normalized growth", "setting": "locus YHR205W, strain SCH9, stronger effect = lower value", "result": 0.872},
      {"measurement": "normalized growth", "setting": "locus YIL147C, strain SLN1, stronger effect = lower value", "result": 0.979},
      {"measurement": "normalized growth", "setting": "locus YJL095W, strain BCK1, stronger effect = lower value", "result": 0.861},
      {"measurement": "normalized growth", "setting": "locus YJL128C, strain PBS2, stronger effect = lower value", "result": 0.939},
      {"measurement": "normalized growth", "setting": "locus YJL157C, strain FAR1, stronger effect = lower value", "result": 0.887},
      {"measurement": "normalized growth", "setting": "locus YJR016C, strain ILV3, stronger effect = lower value", "result": 0.952},
      {"measurement": "normalized growth", "setting": "locus YJR066W, strain TOR1 (second series), stronger effect = lower value", "result": 0.71},
      {"measurement": "normalized growth", "setting": "locus YJR066W, strain TOR1, stronger effect = lower value", "result": 0.926},
      {"measurement": "normalized growth", "setting": "locus YKL048C, strain ELM1, stronger effect = lower value", "result": 0.912},
      {"measurement": "normalized growth", "setting": "locus YKL067W, strain YNK1, stronger effect = lower value", "result": 0.905},
      {"measurement": "normalized growth", "setting": "locus YKL101W, strain HSL1, stronger effect = lower value", "result": 0.931},
      {"measurement": "normalized growth", "setting": "locus YKL193C, strain SDS22, stronger effect = lower value", "result": 0.944},
      {"measurement": "normalized growth", "setting": "locus YKL203C, strain TOR2, stronger effect = lower value", "result": 0.887},
      {"measurement": "normalized growth", "setting": "locus YLR113W, strain HOG1, stronger effect = lower value", "result": "0.821 (active)"},
      {"measurement": "normalized growth", "setting": "locus YLR133W, strain CKI1, stronger effect = lower value", "result": 0.936},
      {"measurement": "normalized growth", "setting": "locus YLR403W, strain SFP1, stronger effect = lower value", "result": 0.852},
      {"measurement": "normalized growth", "setting": "locus YML070W, strain DAK1, stronger effect = lower value", "result": 0.895},
      {"measurement": "normalized growth", "setting": "locus YMR001C, strain CDC5, stronger effect = lower value", "result": 0.956},
      {"measurement": "normalized growth", "setting": "locus YMR205C, strain PFK2 (second series), stronger effect = lower value", "result": 0.911},
      {"measurement": "normalized growth", "setting": "locus YMR277W, strain FCP1, stronger effect = lower value", "result": 0.94},
      {"measurement": "normalized growth", "setting": "locus YNL006W, strain LST8, stronger effect = lower value", "result": 0.946},
      {"measurement": "normalized growth", "setting": "locus YNL020C, strain ARK1, stronger effect = lower value", "result": 0.925},
      {"measurement": "normalized growth", "setting": "locus YNL161W, strain CBK1, stronger effect = lower value", "result": 0.972},
      {"measurement": "normalized growth", "setting": "locus YNL183C, strain NPR1, stronger effect = lower value", "result": 0.869},
      {"measurement": "normalized growth", "setting": "locus YNL207W, strain RIO2, stronger effect = lower value", "result": 0.96},
      {"measurement": "normalized growth", "setting": "locus YNL222W, strain SSU72, stronger effect = lower value", "result": 0.972},
      {"measurement": "normalized growth", "setting": "locus YNL307C, strain MCK1 (second series), stronger effect = lower value", "result": 0.939},
      {"measurement": "normalized growth", "setting": "locus YOL078W, strain AVO1, stronger effect = lower value", "result": 0.93},
      {"measurement": "normalized growth", "setting": "locus YOL136C, strain PFK27, stronger effect = lower value", "result": 0.89},
      {"measurement": "normalized growth", "setting": "locus YOR061W, strain CKA2, stronger effect = lower value", "result": 0.88},
      {"measurement": "normalized growth", "setting": "locus YOR119C, strain RIO1, stronger effect = lower value", "result": 0.883},
      {"measurement": "normalized growth", "setting": "locus YOR231W, strain MKK1, stronger effect = lower value", "result": 0.849},
      {"measurement": "normalized growth", "setting": "locus YOR329C, strain SCD5, stronger effect = lower value", "result": 0.984},
      {"measurement": "normalized growth", "setting": "locus YPL031C, strain PHO85, stronger effect = lower value", "result": 0.842},
      {"measurement": "normalized growth", "setting": "locus YPL153C, strain RAD53, stronger effect = lower value", "result": 0.846},
      {"measurement": "normalized growth", "setting": "locus YPL204W, strain HRR25, stronger effect = lower value", "result": 0.845},
      {"measurement": "normalized growth", "setting": "locus YPL209C, strain IPL1, stronger effect = lower value", "result": 0.984},
      {"measurement": "normalized growth", "setting": "locus YPL256C, strain CLN2, stronger effect = lower value", "result": 0.991},
      {"measurement": "normalized growth", "setting": "locus YPR025C, strain CCL1, stronger effect = lower value", "result": 0.98},
      {"measurement": "normalized growth", "setting": "locus YPR106W, strain ISR1, stronger effect = lower value", "result": 0.966},
      {"measurement": "normalized growth", "setting": "locus YPR111W, strain DBF20, stronger effect = lower value", "result": 0.96},
      {"measurement": "normalized growth", "setting": "strain NNK1, stronger effect = lower value", "result": 0.976},
      {"measurement": "normalized growth", "setting": "strain TSCII, stronger effect = lower value", "result": 0.932}
    ]}
  ]
}
